Activity calls are given as the source filed them. The calls were made as follows: active = hit-call score of the fitted dose curve at least 0.9, where 1 is the maximum; inactive = score below 0.9.
test: CCTE_Padilla_ZF_Score.Edema: CCTE's 144 Hour Post-fertilization zebrafish Assay Score for Edema Malformation, Padilla Lab (AID 2284406)
Procedure: CCTE_Padilla_ZF_Phenotype_Score is a whole embryo, multiplexed assay using zebrafish ova exposed for 144 hours post fertilization on a 96-well plate.CCTE_Padilla_ZF_Score.Edema is one of one assay component(s) measured or calculated from the CCTE_Padilla_ZF_Phenotype_Score assay. It is designed to make measurements of zebrafish development as detected with brightfield microscopy of developing zebrafish embryos.Data from the assay component CCTE_Padilla_ZF_Score.Edema was analyzed into 1 assay endpoints. This assay endpoint, CCTE_Padilla_ZF_Score.Edema, was analyzed in the positive analysis fitting direction relative to DMSO as the negative control and baseline of activity. Using a type of viability reporter, gain-of-signal activity can be used to understand changes in developmentals as they relate to the whole embryo. To generalize the intended target to other relatable targets, this assay endpoint is annotated to the zebrafish development intended target family, where the subfamily is embryonic edema.
Zebrafish husbandry: Wild type adult zebrafish (Danio rerio; undefined outbred stock obtained from Aquatic Research Organisms, Hampton, NH, 03842) were housed in an AAALAC-approved animal facility at 28C with a 14:10 h light: dark cycle (lights on at 08:30 h). Adult fish (2-3 females per male; density = 15-20 adults per tank) were kept in one of several 9-liter (L) flow-through colony tanks (Aquaneering Inc., San Diego, CA). All adults in a colony tank were placed in a 2 L (static) breeding tank (Aquatic Habitats, Apopka, FL) one hour prior to light onset. Typically, adults from two to three colony tanks were mated on the same day. Two hours after light onset the adults were returned to the colony tank. All embryos were gathered from each breeder tank, pooled, and placed in a 28C water bath for 2 h, followed by two washes with 0.06% bleach (v/v) in 10% Hanks' Balanced Salt Solution (13.7 mM NaCl 0.54 mM KCl, 25 uM Na2HPO4, 130 uM CaCl2 100 um MgSO4 and 420 um NaHCO3,), hereafter referred to as Hanks' solution, for 5 min in order to remove any residual bacteria or fungi. Immediately following washing, the embryos were examined, and healthy embryos were separated from dead or unfertilized eggs and moved into fresh Hanks'. Chemical exposures: Zebrafish embryos were exposed in 96-well plates. Between 6- and 8-hours post fertilization (hpf), healthy embryos (with chorions) were transferred, one embryo per well, into 96 well (0.5 mL) microtiter plates (Cell Culture-Treated, Flat-Bottom Microplate 96 well [Corning Costar, Kennebunk, ME; Cat 09-761-145]) filled with 200 uL of Hanks' solution. A random number generator was used to assign the order in which the rows of embryos were plated in 96 well plates each week. After plating, the embryos were dosed with 0.8 uL of the chemical dosing solution then immediately sealed with AlumaSeal II (Excel Scientific Inc, Victorville, CA) to prevent volatilization of the chemicals, and then placed in a leakproof secondary container. These containers were placed in an incubator maintained on a 14:10 h light: dark cycle at 26C for rearing. On 5 dpf, live larvae were gently moved out of the plate with test chemicals and into a new 96 well mesh plate (Millipore Corp., Bedford, MA) with just the Hanks' solution. Once within the mesh well plate, the animals were rinsed with 400 uL of fresh Hanks' three times, and then the plates were covered with a non-adhesive material (Microseal A, BioRad, Hercules, CA), plate lid added, and then plate sides wrapped in Parafilm (PM992, Bermis Company, Neenah, WI), and returned to the incubator. This rinse on 5 dpf was conducted to lessen the possible exposure of the human assessors to the chemicals during detailed examination of each larva at 6 dpf.Larval assessments: On 6 dpf between 8 and 10 AM, two individual assessors, blinded to the chemical treatments, independently examined each larva for mortality, hatching status, and malformations using an Olympus SZH10 stereo microscope. […]

Question: With O=C(Cl)C(F)(F)C(F)(F)C(F)(F)C(=O)Cl as the compound, how does the outcome read?
Answer: Its outcome is “inactive”.

Question: With FC(F)(F)C(F)(F)C(F)(F)C(F)(F)C(F)(F)C(F)(F)I as the compound, how does the outcome read?
Answer: Its outcome is “inactive”.

Question: With OC(O)(C(F)C(O)(O)C(F)(F)F)C(F)(F)F as the compound, how does the AC50 read?
Answer: The AC50 was 31.3 µM (active).

Question: Which outcome does the source give for FC(F)(F)COC(OCC(F)(F)F)OCC(F)(F)F here?
Answer: The outcome was “inactive”.

Question: With FC(F)=C(F)C(F)(F)C(F)(F)C(F)(F)C(F)(F)C(F)(F)C(F)(F)F as the compound, how does the outcome read?
Answer: Its outcome is “inactive”.

Question: For C[Si](C)(C)C(F)(F)C(F)(F)C(F)(F)F, which outcome is on record?
Answer: The outcome was “inactive”.

Question: Which outcome does the source give for OCCC(F)(F)C(F)(F)C(F)(F)C(F)(F)F here?
Answer: The outcome was “inactive”.

Question: With O=S(=O)(O)CCC(F)(F)C(F)(F)C(F)(F)C(F)(F)C(F)(F)C(F)(F)F as the compound, how does the outcome read?
Answer: Its outcome is “inactive”.

Question: With FC(F)C(F)(F)COCC1CO1 (stereo not given) as the compound, how does the AC50 read?
Answer: Its AC50 is 29.5 µM (active).

Question: With NCC(F)(F)C(F)(F)C(F)(F)C(F)(F)F as the compound, how does the outcome read?
Answer: The outcome was “inactive”.

Reference: PubChem BioAssay (EPA / NIEHS)
